Laboratory results published in the OligoGym collection.

What follows are sequences tested against METTL21D (assay: pooled miR-30 sensor sort-seq; sequence = guide strand). Details: shRNA.
Further: reference of the scale not given here.

Row | Sequence | sensor-assay potency score (higher = more potent)
1 | TTGTAGTTATTCAAAAACCTTT | -1.15
2 | TTCGTTGTTCATAACAACATAT | -1.05
3 | TTGCAATTCCTCAAGATCGGTG | -0.436
4 | TTTAAGAAGAACTTGATGCTGA | 0.983
5 | TATACTGCTGTAGTCGTAGCAC | 0.182
6 | TATAGAACTACATTTGTAGTTA | 0.621
7 | TTGGCTTGAACAGAACCAGTGA | 0.803
8 | TAGCACTGTACCATCCCGCTTC | 0.175

Each sequence was assayed against MET in the same assay as above. Details: shRNA.

Row | Sequence | sensor-assay potency score (higher = more potent)
9 | TTAAACACTTCCTTCTTTGTGG | 0.061
10 | TATATTAAACACTTCCTTCTTT | 0.147
11 | TTTCTTGCCATCATTGTCCAAC | -0.767
12 | TTCTGTGAGAATACACTCCAGA | -0.115
13 | TGATCGAGAAACCACAACCTGC | -1.33
14 | TATGTCAGCAGTATGATTGTGG | 0.148
15 | TATTCTTGTGTGAAAAGTCTGA | 0.132
16 | TTGCTTTGTGCGAACACCCCGA | 0.0698
17 | TTGAGTTTGCAGACTTTCCAAA | -0.558
18 | TAGAATGACATTCTGGATGGGT | 0.522
19 | TTGATATTGAGACAACACCAGC | -1.2
20 | TTCATTGAAATGCACAATCAGG | -0.957

The sequences below were run against MEX3D in the same assay as above. Details: shRNA.

Row | Sequence | sensor-assay potency score (higher = more potent)
21 | TTGACCGTGGAGCAGCCGCTGA | -1.71
22 | AGGAAGTCGAAGTCGAAGCCGA | -1.39
23 | TAGGTGTGCGTCCGCTGCTGGA | -1.39
24 | TTGACGCTTTTCTTGCGGCTGC | -0.68
25 | TTGATCTTGCAGCCCTGGCGAC | -1.24
26 | TAGGTGTTTGTCTTGGCCCGCA | 0.155
27 | AAGTCGAAGCCGAAGTCGCAGT | -0.692
28 | TTGGCGTGGAAGTCGCTGTCGG | -0.234
29 | TTGATGTAGGTGTTTGTCTTGG | -0.318
30 | TGATGTAGGTGTTTGTCTTGGC | 0.554
31 | TTGCCGGAGCCGCTGTAGGGGC | -1.61
32 | TGGTCGGCCAGCAGCGTCGGGG | -1.69

What follows are sequences tested against MFNG in the same assay as above. Details: shRNA.

Row | Sequence | sensor-assay potency score (higher = more potent)
33 | TCACATAGTTGTCATCGTCCAC | -0.585
34 | TCGGTGAAGACAAATGTCTGTT | -0.485
35 | AATGAAGACATCGTGTAGCTGT | 0.421
36 | TCGAACTCAGCAGCCATCTTGC | -1.05
37 | AACTGTACCAGCCTCGTGCGGT | -0.733
38 | TAGTTGTCATCGTCCACATGGC | -0.357
39 | ATAGTTGTCATCGTCCACATGG | -0.521
40 | TTGTCATCGTCCACATGGCAGA | -1.57
